Bioassay records as filed in PubChem BioAssay.
TDP1 cell CPT: qHTS for Inhibitors of human tyrosyl-DNA phosphodiesterase 1 (TDP1): qHTS in cells in presence of CPT; Potency, µM (doses to about 46.2 µM), inactives show top-dose activity change, negative = growth inhibition, most hits filed as inhibitors; 420,000 compounds, 12% hits; chicken DT40 Tdp1-/-;hTDP1 cells + 20 nM CPT, ATP luminescence, 48 h; note: % is set by controls: 0 for no effect and ±100 for the full control effect; nearly all actives have a fitted effect of over 55% in size
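Chicken DT40 Tdp1-/- cells complemented with human TDP1, 400 cells/well, exposed to compounds plus 20 nM camptothecin for at least 48 h at 37 C; viability read as ATP content by CellTiter-Glo luminescence.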
TGFb SMAD3 inh: qHTS for Inhibitors of TGF-b. 410,000 compounds, 1.2% hits. HepG2 CAGA-GFP TGF-b/SMAD3 reporter, GFP fluorescence, 18 h; TGF-beta stimulated, 500 pg/mL final. Potency, µM (highest dose often 46.1 µM), inactives show top-dose activity, negative = inhibition, actives largely listed as inhibitors; note: % is set by controls: 0 for no effect and ±100 for the full control effect; nearly all actives have a fitted effect of over 65% in size
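Using HEPG2 CAGA-GFP reporter cells at 1000 cells/well, we pinned test compounds, stimulated with recombinant TGF-beta (500 pg/mL final) and measured total well GFP after 18 h.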
ATXN2 expr inh: Primary qHTS for Inhibitors of ATXN expression. HEK-293 ATXN2-luciferase reporter, luminescence, 24 h. Potency, µM (highest dose often 57 µM), without a hit: at the top dose activity change, negative = inhibition, hits mostly inhibitors. 360,000 compounds, 0.72% hits. AID 1745845, 2022; note: % is set by controls: 0 for no effect and ±100 for the full control effect; nearly all actives have a fitted effect of over 55% in size
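ATXN2-luciferase reporter cells (luciferase flanked by upstream and downstream ATXN2 gene portions) were treated 24 h at 37 °C with compounds at up to 57 uM. SteadyGlo luminescence gave expression; GF-AFC fluorescence gave viability.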
TDP1 cell noCPT: qHTS for Inhibitors of human tyrosyl-DNA phosphodiesterase 1 (TDP1): qHTS in cells in absence of CPT; DT40 Tdp1-/- hTDP1 cells, no CPT, ATP luminescence, 48 h; Potency, µM (series often up to 46.2 µM), inactives show top-dose activity change, negative = growth inhibition, most hits filed as inhibitors; 420,000 compounds, 15% hits; note: % is set by controls: 0 for no effect and ±100 for the full control effect; nearly all actives have a fitted effect of over 55% in size
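Seeded 400 DT40-hTDP1 cells/well (vehicle DMSO, no 20 nM CPT); pinned compounds; ≥48 hr at 37 °C; CellTiter-Glo luminescence as viability measure.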
S2 tox: Viability Counterscreen for Primary qHTS for Inhibitors of ATXN expression; AID 651635, 2014; 400,000 compounds, 0.49% hits; S2 cells (HEK-293 line with an ATXN2-luciferase reporter) viability, CellTiter-Fluor protease fluorescence, 24 h; Potency, µM (top dose mostly 56.7 µM), most hits filed as cytotoxic; note: nearly all actives have a fitted effect of over 40% in size
HepG2 viability: qHTS for Inhibitors of TGF-b: Cytotox Counterscreen | 410,000 compounds, 0.76% hits | HepG2 CAGA-GFP viability, ATP luminescence, 18 h | Potency, µM (series often up to 46.1 µM), for the others: at the top dose activity change, negative = cytotoxicity, most hits filed as cytotoxic | AID 588856, 2011
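HepG2 CAGA-GFP cells (1000/well, DMEM with 1% FBS) received compound, then TGF-beta at 500 pg/mL final, and were incubated 18 hours at 37 degrees C. Viability was read by CellTiter-Glo luminescence. Media-only wells were set as complete cell-killing and DMSO as no toxicity.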
* hit, by the source's call; i = inactive; u = inconclusive; x = not tested or not shown; [ ] = dose if it differs, or a comment. Hits are enriched below; roughly 17% of the tested compounds scored in any of these assays. Calls come from the whole dose curve; as a rule, active = well fitted curve in the direction sought with a large enough effect; inconclusive = small, poorly fitted or top-dose-only effect, or another doubt; inactive = no such curve, though single readings can be large; an effect the other way counts as inactive or inconclusive. Potency is the fitted concentration of half-maximal effect.

SMILES | TDP1 cell CPT | TGFb SMAD3 inh | ATXN2 expr inh | TDP1 cell noCPT | S2 tox | HepG2 viability
Cc1c(-c2cc(Br)ccc2O)nc2cc3c(cc2c1C)OCO3 | u | 0.0% | 56.1% | -28.9% | i | -5.7%
CCCCN(CC)CCCn1cnc2c([nH]c3ccc(Cl)cc32)c1=O | 20.6µM* | 26.9% | -20.4% | 20.6µM* | i | -21.4%
COc1ccc(CN2CCOc3ccc(CN4CCN(CCO)CC4)cc3C2)c2ccccc12 | -4.4%[9.04 µM] | x | x | u | i | x
NC(Cc1ccccc1)c1csc(Nc2nccc(C(F)(F)F)n2)n1 (stereo not given) | 16.4µM* | 15.8µM* | u | 20.6µM* | i | 15.8µM*
CC1=NN(c2ccccc2)C(=O)C1C(=S)SC1CC(=O)NC1=O (stereo not given) | u | -20.5% | x | 29.1µM* | u | -30.4%
O=C1C=C(c2cccc3c2Oc2ccccc2S3)C[C@@H](c2ccc(Cl)cc2)C1 | u | -37.3% | 3.8% | u | i | 7.4%
CCc1ccc(CN2CCC(C(=O)Nc3ccc(Oc4ccccc4)nc3)CC2)o1 | 16.4µM* | u | -17.0% | 23.1µM* | i | -30.3%
COc1ccc(CCNCC(=O)Nc2ccc(C)c(S(=O)(=O)N(C)C)c2)cc1OC | u | -0.6% | -21.7% | -6.9% | i | -0.4%
CCOc1ccc(NS(=O)(=O)c2ccc3[nH]c4c(c3c2)CCCC4)cc1 | -22.6% | 11.2µM* | u | u | u | 11.2µM*
Cc1nc2ccccc2c2c(N)c3ccccc3n12 | u | -6.1% | -20.2% | 20.6µM* | x | 3.6%
COc1ccc(OC)c(-n2c(C)ccc2-c2ccc(S(C)(=O)=O)cc2)c1 | 18.4µM* | -19.7% | 2.7% | u | i | -6.7%
CCc1ccc(Nc2nc(-c3cc4cccc(OC)c4oc3=O)c(CC)s2)cc1 | u | x | x | 23.1µM* | x | -9.9%
COc1cc(NC(=O)c2cccs2)c(OC)cc1NC(=O)Cc1ccccc1 | u | -1.5% | -9.6% | 23.1µM* | i | -7.0%
Cc1ccc(SCCNC(=S)Nc2ccc(C)c(C)c2)cc1 | u | u | 0.0% | u | i | -27.0%
Cn1c(=O)c2c(nc(NCc3ccccc3)n2Cc2ccc(Cl)c(Cl)c2)n(C)c1=O | 8.2µM* | u | u | 7.31µM* | x | -45.5%
Cn1cnnc1Sc1ccc(C(=O)NCCC23CC4CC(CC(C4)C2)C3)cc1[N+](=O)[O-] | 10.3µM* | u | -0.6% | u | i | -19.1%
O=C(NCCCc1ccccc1)c1cccc(NC(=O)C2CCCCC2)c1 | -14.5% | -9.5% | -30.8% | u | i | -3.7%
CCn1c(SCc2c(F)cccc2Cl)nc(=O)c2c(C(=O)OC)cc(C3CC3)nc21 | -7.6% | -20.0% | x | u | x | -3.5%
COc1ccc(OC)c(S(=O)(=O)N2CCN(C34CC5CC(CC(C5)C3)C4)CC2)c1 | u | u | -16.9% | 16.4µM* | i | -19.9%
COc1ccc(CN(Cc2cc3ccc(C)cc3[nH]c2=O)Cc2nnnn2C2CCCC2)cc1 | u | -14.2% | -11.2% | 18.4µM* | u | -4.5%
N#Cc1nc(/C=C/c2ccc(F)cc2)oc1N1CCCCCC1 | u | -26.7% | 14.1% | u | x | -25.7%
Cc1ccc(NC(=S)NNc2ncc(C(F)(F)F)cc2Cl)c(C)c1 | u | u | -30.6% | u | i | -31.9%
CN(C)CC1CC/C(=C\c2ccc(O)cc2)C1=O (stereo not given) | 0.581µM* | u | u | 1.3µM* | x | -104.8%
CC(=O)Cn1c(CN2CCCC2)nc2ccccc2c1=O | 7.9% | u | -11.1% | -18.7% | i | -0.6%
Cc1occc1C(=O)NNC1=CC(=O)CC(C)(C)C1 | 0.4% | -1.4% | 1.0% | 16.7% | i | -4.8%
SMILES | TDP1 cell CPT | TGFb SMAD3 inh | ATXN2 expr inh | TDP1 cell noCPT | S2 tox | HepG2 viability
CCc1ccc(OCC2NCCc3cc(OC)c(OC)cc32)cc1 (stereo not given) | u | -28.7% | x | 18.4µM* | i | -33.4%
Cc1ccc(F)cc1C(=O)N1CCCCC1c1cc(C(=O)Nc2cccc(C#N)c2)no1 (stereo not given) | 29.1µM* | 0.4% | 0.0% | 20.6µM* | u | -25.2%
Cc1ccccc1NC(=O)C1CCN(S(=O)(=O)c2c(C)noc2/C=C/c2ccco2)CC1 | -5.5% | -8.8% | x | -13.3% | x | -26.3%
CCCC[n+]1ccn(-c2nc3ccccc3nc2[N-]S(=O)(=O)c2cccs2)c1 | u | 2.5% | -6.4% | u | i | 31.0%
Cc1cccc(-c2noc(CN(C(=O)COc3ccc(Br)cc3C)C(C)C)n2)c1 | u | u | -22.6% | u | i | -28.1%
Cc1ccc(C(c2nnnn2CCc2ccccc2)N2CCC(C)CC2)cc1 (stereo not given) | u | u | -16.2% | 16.4µM* | i | -30.2%
CCC(=O)N1c2nc(C(C)C)nn2C2(CCCCC2)[C@@H]2CCCC[C@@H]21 | 8.2µM* | -1.0% | x | 4.11µM* | x | 2.2%
COc1ccc(C2C3=C(CC(C)(C)CC3=O)Nc3cc4c(cc32)OCO4)cc1 (stereo not given) | -0.1% | -20.8% | -3.3% | -9.5% | u | -23.6%
Cc1ccc(NC(=O)CC2Sc3ccccc3NC2=O)c(C)c1 (stereo not given) | u | 13.6% | 6.2% | 23.1µM* | i | 5.5%
CCOc1cc(N2CCOCC2)c(OCC)cc1NC(=O)C(C)Oc1ccccc1 (stereo not given) | u | 7.0% | -7.7% | 13µM* | i | -7.8%
COc1ccc(N(CC(=O)NCCc2ccccc2)C(=O)CCC(=O)Nc2nccs2)cc1 | u | -18.7% | 1.4% | u | i | -9.1%
CC1(C)CC(Cc2ccc(C(F)(F)F)cn2)N(C(=O)OC(C)(C)C)C1 (stereo not given) | -17.5% | x | x | -18.9% | x | x
CC(O)(c1cccc(F)c1)c1nc(-c2cccc(F)c2)cs1 (stereo not given) | u | 7.94µM* | -2.2% | u | i | -50.0%
COc1ccc(/C=C/C(=O)c2ccccc2O)cc1CN1CCOCC1 | 16.4µM* | 10.7% | -24.3% | u | i | -4.1%
